Inconclusive results are not listed. Activity calls are given as the source filed them. Calls come from the whole dose curve; as a rule, active = well fitted curve in the direction sought with a large enough effect; inconclusive = small, poorly fitted or top-dose-only effect, or another doubt; inactive = no such curve, though single readings can be large; an effect the other way counts as inactive or inconclusive.
Tests used:
[1] = qHTS of pediatric cancer cell lines to identify multiple opportunities for drug repurposing: Confirmatory screen for MG 63 (6-TG R) cells (AID 1347119); note: nearly all actives have a fitted effect of over 55% in size; note: potency is the fitted concentration of half-maximal effect
Procedure, shortened: (§1)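 Viability after 48 h compound treatment at 37C, 500-1,000 cells/well, read as ATP luminescence with CellTiter-Glo. Primary screens used 11-point (MIPE, 0.78 nM-46 µM) or 8-point (NPC, 0.59 nM-46 µM) final concentrations; follow-up screens used 11-point dilutions.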

[2] = qHTS of pediatric cancer cell lines to identify multiple opportunities for drug repurposing: Confirmatory screen for control Hh wild type fibroblast cells (AID 1347121); note: nearly all actives have a fitted effect of over 70% in size; note: potency is the fitted concentration of half-maximal effect
Procedure, shortened: as §1

[3] = qHTS of pediatric cancer cell lines to identify multiple opportunities for drug repurposing: Confirmatory screen for Rh30 cells (AID 1347126); note: potency is the fitted concentration of half-maximal effect; nearly all actives have a fitted effect of over 55% in size
Procedure, shortened: as §1

[4] = qHTS of pediatric cancer cell lines to identify multiple opportunities for drug repurposing: Confirmatory screen for Saos-2 cells (AID 1347127); note: potency is the fitted concentration of half-maximal effect; nearly all actives have a fitted effect of over 60% in size
Procedure, shortened: as §1

[5] = qHTS of pediatric cancer cell lines to identify multiple opportunities for drug repurposing: Confirmatory screen for OHS-50 cells (AID 1347128);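 note: potency is the fitted concentration of half-maximal effect; compound exposure lasted 48 h at 37 degrees C; nearly all actives have a fitted effect of over 55% in size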
Procedure, shortened: as §1

[6] = qHTS of pediatric cancer cell lines to identify multiple opportunities for drug repurposing: Confirmatory screen for SK-N-SH cells (AID 1347129);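 note: cells exposed to compound for 48 h before viability read; nearly all actives have a fitted effect of over 60% in size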; note: potency is the fitted concentration of half-maximal effect
Procedure, shortened: as §1

[7] = qHTS of pediatric cancer cell lines to identify multiple opportunities for drug repurposing: Confirmatory screen for U-2 OS cells (AID 1347122); note: nearly all actives have a fitted effect of over 65% in size
Procedure, shortened: as §1

[8] = qHTS of pediatric cancer cell lines to identify multiple opportunities for drug repurposing: Confirmatory screen for Rh41 cells (AID 1347123);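 note: 48 h compound exposure; nearly all actives have a fitted effect of over 60% in size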; note: potency is the fitted concentration of half-maximal effect
Procedure, shortened: as §1

[9] = qHTS of pediatric cancer cell lines to identify multiple opportunities for drug repurposing: Confirmatory screen for RD cells (AID 1347124);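 note: potency is the fitted concentration of half-maximal effect; cells exposed to compound for 48 h before viability readout; nearly all actives have a fitted effect of over 65% in size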
Procedure, shortened: as §1

Structure (SMILES)	Potency [1]	Potency [2]	Potency [3]	Potency [4]	Potency [5]	Potency [6]	Potency [7]	Potency [8]	Potency [9]
CC(=O)[O][Hg][c]1ccccc1	4140 nM (active)	13100 nM (active)	1310 nM (active)	1170 nM (active)	5850 nM (active)	2640 nM (active)			
CCCCCC[C@H]1C(=O)O[C@H](C)[C@H](NC(=O)c2cccc(NC=O)c2O)C(=O)O[C@@H](C)[C@@H]1OC(=O)CC(C)C	13.1 nM (active)	16.5 nM (active)				9350 nM (active)			
C[C@@H]1CC[C@@]2(OC1)O[C@H]1C[C@H]3[C@@H]4CC=C5C[C@@H](O[C@@H]6O[C@H](CO)[C@@H](O[C@@H]7O[C@@H](C)[C@H](O)[C@@H](O)[C@@H]7O)[C@H](O)[C@@H]6O[C@@H]6O[C@@H](C)[C@H](O)[C@@H](O)[C@@H]6O)CC[C@]5(C)[C@@H]4CC[C@]3(C)[C@@H]1[C@H]2C	2610 nM (active)	13100 nM (active)	4140 nM (active)	5220 nM (active)	5220 nM (active)	16600 nM (active)			
COC1=CC(C)=C[C@@H](C)[C@@H](O)[C@@H](C)CC(C)=CC=C[C@H](OC)[C@H]([C@@H](C)[C@@H](O)[C@H](C)[C@@]2(O)C[C@@H](O)[C@H](C)[C@@H](C(C)C)O2)OC1=O	inactive	inactive	10400 nM (active)			inactive	inactive	inactive	
CC(=Cc1csc(C)n1)[C@@H]1C[C@H]2O[C@@H]2CCC[C@H](C)[C@@H](O)[C@@H](C)C(=O)C(C)(C)[C@@H](O)CC(=O)O1	16.5 nM (active)	inactive		29.3 nM (active)	32.9 nM (active)			36.9 nM (active)	46.5 nM (active)

Source: PubChem BioAssay (NCATS)
